# Compound activity (PubChem)
# D2 ag-1: agonists of human D2 dopamine receptor (beta-arrestin) | DiscoveRx PathHunter D2 beta-arrestin, luminescence, 90 min; 100% = 57 uM dopamine signal | activation, % (concentration not given with the values) | hit rate 0.084% among 360,000; in the data active means activation above about 40%; inconclusive means between about 15% and that limit
# Target sequence (P14416 whole entry, looked up): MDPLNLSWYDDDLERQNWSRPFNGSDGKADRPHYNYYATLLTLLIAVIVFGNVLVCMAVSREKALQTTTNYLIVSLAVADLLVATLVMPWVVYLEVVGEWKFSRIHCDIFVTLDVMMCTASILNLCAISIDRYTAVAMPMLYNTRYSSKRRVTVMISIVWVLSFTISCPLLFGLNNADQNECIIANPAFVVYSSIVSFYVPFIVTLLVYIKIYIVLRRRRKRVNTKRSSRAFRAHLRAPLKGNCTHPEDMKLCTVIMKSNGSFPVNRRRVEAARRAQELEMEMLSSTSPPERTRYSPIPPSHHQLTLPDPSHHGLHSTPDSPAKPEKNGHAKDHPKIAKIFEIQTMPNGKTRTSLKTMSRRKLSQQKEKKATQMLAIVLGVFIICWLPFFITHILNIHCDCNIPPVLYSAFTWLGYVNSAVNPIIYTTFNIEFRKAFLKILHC
#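 Agonist mode: compounds alone added to overnight-plated D2 PathHunter cells for 90 min at 37 C, with 57 uM final dopamine (EC100) defining full response. Beta-arrestin recruitment detected by chemiluminescent reagent, read after 1 h at ambient temperature.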
# D2 ag-2: D2 dopamine receptor (human) agonism; HEK293 T-REx D2 cells, calcium flux agonist mode; activation, % at 2 µM; hit rate 0.53% among 340,000;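 active means activation over 3 SD above normal in the single-dose calcium agonist read, cut at about 30% in these data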; further: 0% is about no effect
#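 Agonism is scored from calcium flux in a force-coupled, inducible HEK293 cell line expressing D2, read kinetically for 180 s after compound addition against dopamine controls.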
# D2 PAM-1: positively modulates the human D2 dopamine receptor allosterically; P14416; HEK293 T-REx D2, calcium flux, EC20 dopamine potentiation; potentiation, % at 10 µM; hit rate 0.34% among 340,000; AID 485347;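 active means potentiation over 3 SD above the plate norm, cut at about 30% in these data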; further: 0% is about no effect
#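 Potentiation of an EC20 dopamine calcium response is measured in a force-coupled, tetracycline-inducible Hek293 Trex D2 line. Compound-only kinetic reads over 180 s flag agonists before dopamine addition.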
# D2 antag: D2 dopamine receptor (human) antagonism; hit rate 2% among 340,000; HEK293 TREx D2 cells, calcium flux, dopamine EC80; inhibition, % at 10 µM; P14416; AID 485344; in the data active means inhibition above about 30%; inactive means below that, where a call was filed; further: 0% is about no effect
#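 In this primary screen, negative modulation is detected by tracking calcium flux after an EC80 dopamine challenge in inducible HEK293 T-REx D2 cells preexposed to test compound for 180 s.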
# D2 PAM-2: positive allosteric modulators of human D2 dopamine receptor | potentiation, % (no concentration beside the values) | hit rate 0.23% among 360,000 | DiscoveRx D2 beta-arrestin cells, luminescence, 90 min; 100% = 57 uM dopamine signal | P14416; in the data active means potentiation above about 50%; inconclusive means mostly about 30% to 49%
#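 D2 cells co-treated with compound plus 50 nM dopamine (EC20) for 90 min at 37 deg C to detect potentiation. Beta-arrestin recruitment was read as enzyme-fragment luminescence after 1 h at ambient temperature. Full response was set by 57 uM dopamine.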
# D3 ag: confirmation of human D3 dopamine receptor agonists, beta-arrestin. shares compounds with D2 ag-2. AID 720506. Potency, µM (titrated, usually from 76.9 µM), for inactives: at the top dose activation, hits mostly activators. hit rate 4% among 2,300. DiscoveRx D3 beta-arrestin cells, luminescence, 90 min;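 further: potency means the concentration at half of the fitted maximal effect; 100% = dopamine control response; nearly all actives have a fitted effect of over 70% in size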
# D2 ag-3: activates human D2 dopamine receptor in D3 counterscreen; DiscoveRx PathHunter D2 beta-arrestin, luminescence, 90 min; response scale: percent relative to full dopamine signal; Potency, µM (doses to about 76.9 µM), inactives show top-dose activation, hits mostly activators; shares compounds with D2 ag-2; AID 720507; hit rate 5.9% among 2,300; further: potency means the concentration at half of the fitted maximal effect; % of control where 0% means no effect; nearly all actives have a fitted effect of over 70% in size
# Starred values were filed as active, the others as inactive; ? = inconclusive; nt = no result shown. Compounds with a hit are over-represented: about 2.4% of the library has one in this group of screens. Unless noted, the call rests on the fitted dose curve; in most records, active means well fitted activation curve with a large enough effect; inconclusive means small, poorly fitted or top-dose-only effect; inactive means flat fitted curve, though single readings scatter.
SMILES,D2 ag-1,D2 ag-2,D2 PAM-1,D2 antag,D2 PAM-2,D3 ag,D2 ag-3
O=C(CN1CCN(c2ccccc2)CC1)Nc1ccc(-n2cnnn2)cc1,11.3,69.2*,-21.9,50.8*,-1.1,?,?
O=C(c1ccco1)N1CCN=C1SCc1c(F)cccc1Cl,-1.9,37.2*,-10.1,-8.0,-27.9,-15.4%,-1.5%
CC1CCCN(CCCNC(=O)c2ccc(NC(=O)C3=CSCCO3)cc2)C1 (stereo unspecified),-1.1,0.3,-0.3,-2.1,-18.3,nt,nt
CCS(=O)(=O)N1CCC(C(=O)NCCCN2CCC(Cc3ccccc3)CC2)CC1,0.2,0.6,-9.8,5.3,-4.1,nt,nt
Cc1nn(-c2ccccc2)c(C)c1/C=C/C(=O)OC(C)C(=O)Nc1ncc(Cl)cc1Cl (stereo unspecified),-3.6,30.4*,-21.6,-4.7,-17.0,2.3%,0.1%
OC(COCC1COc2ccccc2O1)CN1CCN(c2ccccc2F)CC1 (stereo unspecified),7.5,59.5*,-23.1,83.6*,-9.5,?,?
COc1ccc(OC)c(CN2CCN(C(=O)c3cccs3)CC2)c1,48.9*,81.9*,-22.7,71.0*,?,23.0%,?
CCCC12CN3CCN(CC(C3)/C1=N\NC(=O)c1ccc(F)cc1)C2,5.9,1.5,-2.5,0.7,-8.6,nt,nt
CC(=O)c1ccc(OC(=O)C2CSC3(C)CCC(=O)N23)cc1 (stereo unspecified),0.3,nt,nt,nt,11.3,-4.1%,-1.6%
CC(Cc1ccccc1)C(=O)NCc1ccncc1 (stereo unspecified),-1.0,1.0,1.8,-24.8,-19.4,nt,nt
COc1cccc(CN(C(=O)c2ccc([N+](=O)[O-])cc2)C2CCS(=O)(=O)C2)c1 (stereo unspecified),0.2,1.3,-4.1,-3.9,-4.2,nt,nt
O=C(NC1CCCC1)C1CCC(CNS(=O)(=O)c2ccc(F)cc2)CC1 (stereo unspecified),-2.1,-1.5,7.0,15.2,-1.8,-8.6%,-0.1%
Cc1ccc(-n2cnc3cc(C(=O)NC4CCCCCC4)ccc32)cc1Cl,nt,nt,2.1,nt,nt,nt,nt
CCN(CC)C1=CC2=CC(=C(C#N)C#N)CCC2CC1 (stereo unspecified),2.7,208.7*,-16.5,75.6*,-1.6,-6.9%,17.3%
CC(OC(=O)Cc1c(F)cccc1Cl)C(=O)NC1CCCCC1C (stereo unspecified),-5.2,0.5,-11.6,-9.4,-2.2,-4.7%,-2.4%
CC1CCN(C2CCN(S(=O)(=O)c3ccc(F)cc3)CC2)CC1,-1.1,0.8,-8.0,9.0,-14.4,nt,nt
O=C(Nc1c2c(nn1-c1ccccc1)CS(=O)(=O)C2)c1ccc(Br)o1,-1.7,nt,nt,nt,-1.1,nt,nt
Cc1ccccc1C(=O)O/N=C(\N)c1ccccc1,?,0.5,2.4,5.0,1.9,nt,nt
CN(CCCOc1ccccc1F)Cc1ccccc1,-1.4,-1.2,-21.6,18.6,-5.2,nt,nt
COc1cc(CNC2CCCC2)c(Br)cc1OC1CCCC1,-17.8,1.3,-19.5,-3.2,-20.7,nt,nt
C=CCn1c(SCC(=O)Nc2cc(C)on2)nnc1-c1ccccc1F,-1.3,nt,nt,nt,-7.3,nt,nt
COc1ccc(C(=O)Nc2ccc(C(=O)OCC(=O)c3cccc4ccccc34)cc2)cc1,2.6,0.9,-0.5,76.4*,-17.3,nt,nt
CN(Cc1ccc2c(c1)OCCO2)C(=O)CN1C(=O)NC2(CCCCC2)C1=O,-6.4,-0.4,4.2,-6.6,-9.3,nt,nt
[O-]/[N+](=C/c1ccccc1)c1ccccc1,-2.6,0.0,-12.7,-7.8,-8.5,2.0%,-3.0%
Cc1cc(Br)ccc1NC(=O)CN(C)C(=O)C1CCN(c2ncnc3sc(C)c(C)c23)CC1,0.4,nt,nt,nt,-5.1,nt,nt
SMILES,D2 ag-1,D2 ag-2,D2 PAM-1,D2 antag,D2 PAM-2,D3 ag,D2 ag-3
CCOc1ccc(S(=O)(=O)N2CN(c3cccc(C(C)=O)c3)c3nc4ccccc4nc32)cc1,1.2,nt,nt,nt,-16.1,nt,nt
O=C(/C=C/c1ccccc1Cl)N(c1ccccn1)C1CCCCC1,?,76.9*,-27.6,98.8*,5.3,8.7%,?
CCOc1ccccc1C(=O)Nc1cc(C)ccc1NC(=O)c1ccco1,-3.5,-1.2,4.4,-15.2,-4.4,nt,nt
CCOC(=O)c1ccc(-c2c(-c3cc(OC)c(OC)c(OC)c3)noc2C)cc1F,0.7,-0.3,3.3,16.4,-13.7,nt,nt
COc1cccc(CN2CCN(C(=O)c3cccs3)CC2)c1OC,?,90.3*,-24.6,70.9*,-4.4,?,?
COc1cc(CN2CCN(C(c3ccccc3)c3ccccc3)CC2)cc(OC)c1OC,3.1,-1.6,-19.2,16.9,-6.6,nt,nt
Cc1nn(S(=O)(=O)c2cccc([N+](=O)[O-])c2)c(C)c1S(=O)(=O)N1CCOCC1,3.6,0.0,-7.4,-1.4,1.5,nt,nt
CSc1ccc(/C=C(/Sc2nnc(-c3ccccc3)o2)C(=O)O)cc1,-3.6,2.3,2.2,-17.4,-6.5,nt,nt
CC(OC(=O)CNC(=O)c1ccc(Br)cc1)C(=O)NC1CCCCC1C (stereo unspecified),-5.4,0.0,-7.2,2.7,-11.0,-0.7%,0.4%
Cc1cc(N2CCOCC2)nc(N)n1,-2.2,41.0*,-8.6,26.1,-3.4,-2.5%,-2.8%
O=C(CCSc1nc(-c2ccco2)cc(C(F)(F)F)n1)N1CCN(c2ccccn2)CC1,-0.4,52.0*,-17.1,6.0,2.3,-6.7%,-0.1%
COC(=O)Cn1c2ccc(F)cc2c2nc(C)sc21,-3.7,37.8*,-23.5,-6.0,-7.2,7.1%,-2.2%
CCOc1ccc(NC(=O)CN(C)C(=O)C2CSC3(C)CCC(=O)N23)cc1OCC (stereo unspecified),0.7,0.0,-2.5,8.6,-0.5,-2.5%,-0.6%
N#C/C(=N\Nc1ccccc1)C(N)=S,-11.0,1.1,-1.3,3.6,-29.0,-10.4%,-18.9%
